Inconclusive results are not listed. Where a call stands in place of a potency, no number is given. Active and inactive are the calls of the source. Calls come from the whole dose curve; as a rule, active = well fitted cell-killing curve with a large enough effect in the repeat runs; inconclusive = weak or mixed curves, or effect the other way; inactive = no such curve, though single readings can be large or run the other way.
Potency is the fitted concentration of half-maximal effect.

A short description of the experiment: qHTS assay to identify small molecule agonists of the estrogen receptor alpha (ER-alpha) signaling pathway in the presence of an antagonist - cell viability counter screen (AID 1259386).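 Note: cells exposed to compounds for 22 h at 37 °C before the viability read; nearly all actives have a fitted effect of over 30% in size.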 To be noted: VM7Luc4E2 viability, CellTiter-Fluor fluorescence, 22 h; series mostly up to 92.4 µM. The text has this: National Center for Advancing Translational Sciences [NCATS]
NIH Chemical Genomics Center [NCGC]
U.S. Environmental Protection Agency [EPA]
National Institutes of Environmental Health Sciences [NIEHS]
National Toxicology Program [NTP]
U.S. Food and Drug Administration [FDA]
Estrogen receptor (ER), a member of nuclear hormone receptor plays an important role in development, metabolic homeostasis and reproduction. Two subtypes of ER, ER-alpha and ER-beta, have similar expression patterns with some uniqueness in both types. Endocrine disrupting chemicals (EDCs) and their interactions with steroid hormone receptors like ER causes disruption of normal endocrine function. Therefore, it is important to understand the effect of environmental chemicals in ER signaling pathway. For identifying ER agonists, VM7Luc4E2 cell line has been used in the current assay.
VM7Luc4E2 cell line (provided by Denison MS, University of California) endogenously expresses full-length ER-alpha and is stably transfected with a plasmid containing four estrogen responsive elements (ERE) upstream of a luciferase reporter gene. This current screening for measuring luciferase reporter gene activity using VM7Luc4E2 cells against Tox21 10K library collection is a confirmation study on agonist mode screening in presence of ER-antagonist (ICI-182,780) at 10.0nM final concentration. The cytotoxicity of the compounds was tested in parallel by measuring the cell viability using CellTiter-Fluor assay system (Promega, Madison, WI) in the same wells.
Tox21 Assay Protocol Summary:
VM7Luc4E2 cells were cultured in phenol red free assay medium containing 10% charcoal stripped FBS for 5 days prior to the assay. The cells were dispensed at 4,000 cells in 4uL of assay medium per well into white wall/solid-bottom 1536-well plates (Corning Life Sciences, Corning, NY) using a Multidrop Combi (Thermo Fisher Scientific Inc., Waltham, MA) dispenser. After the assay plates were incubated at 37C and 5% CO2 for 24hr, 1uL of 10.0nM (final concentration) ICI-182,780 or assay buffer was added using two separate tips of Flying Reagent Dispenser (FRD, Aurora Discovery, San Diego, CA). Then 23nL of compounds dissolved in DMSO at 15 concentrations and positive controls or DMSO only was transferred to the assay plates by a Pintool station (Wako, San Diego, CA). The assay plates were incubated at 37C and 5% CO2 for 22hr. After 21hr incubation at 37C, 1uL/well CellTiter-Fluor reagent (Promega Corporation, Madison, WI) was added to each well using FRD and after 1hr incubation at 37C and 5% CO2, the fluorescence signal was measured on ViewLux plate reader (PerkinElmer, Shelton, CT).
Turning to `CN(C)c1ccc(CCO)cc1`, the Potency entry was “inactive”.

`CN(C)c1ccc(C(c2ccccc2)c2ccc(N(C)C)cc2)cc1`: the Potency entry is “inactive”.

Consider `COc1ccnc(CS(=O)c2nc3ccc(OC(F)F)cc3[nH]2)c1OC` (stereo not given), for which the Potency entry was “inactive”.

With `CCOC(=O)Cc1cccc2ccccc12`, the Potency result is “inactive”.

For `Nc1cc(C(=O)O)c(O)c(S(=O)(=O)O)c1`, the Potency entry is “inactive”.

With `O=C(O)C1(C(=O)O)CCC1.[NH2-].[NH2-].[Pt+2]`, the Potency entry was “inactive”.

As to `C=CC1CC2C=CC1C2` (stereo not given), the Potency entry was “inactive”.

Turning to `CCC(CC)Nc1ccc(C)c(C)c1`, the Potency entry is “inactive”.

As to `CCO[Si](CCCCl)(OCC)OCC`, the Potency entry is “inactive”.

Turning to `C=CCOC(=O)CCC1CCCCC1`, the Potency result was “inactive”.

In the case of `COc1cc(C(=O)OCCCN2CCCN(CCCOC(=O)c3cc(OC)c(OC)c(OC)c3)CC2)cc(OC)c1OC`, the Potency was 13.3 µM (active).

For `NC(=O)C(c1ccccc1)(c1ccccc1)[C@@H]1CCN(CCc2ccc3c(c2)CCO3)C1`, the Potency result was “inactive”.

As for `C=C(C)C(=O)OCCO`, the Potency entry is “inactive”.

Regarding `O=P(O)(OCc1ccccc1)OCc1ccccc1`, the Potency result is “inactive”.

`COC(C)(C)CCO`: the Potency result is “inactive”.

Consider `CC(C)O.CC(C)O.CCOC(=O)/C=C(\C)O.CCOC(=O)/C=C(\C)O.[Ti]`, for which the Potency entry is “inactive”.

Consider `CC(C)(C)OCC1CO1` (stereo not given), for which the Potency entry was “inactive”.

For the molecule `CCC(C)c1cc(C(C)(C)C)c(O)c(C(C)(C)C)c1` (stereo not given), the Potency result is “inactive”.

Regarding `CCN(CC)c1ccc2c(-c3ccccc3C(=O)O)c3ccc(=[N+](CC)CC)cc-3oc2c1`, the Potency was 6.11 µM (active).

In the case of `O=C1CCC(=O)O1`, the Potency result was “inactive”.

On to `C=C1[C@H]2CC[C@@H]3[C@H]2C(C)(C)CCC[C@]13C`, for which the Potency result is “inactive”.

Consider `Cc1cccc(C)c1NC(=O)CN(CC(=O)O)CC(=O)O`, for which the Potency result was “inactive”.

As for `O=C1CCCCCCCCCCCC(=O)OCCO1`, the Potency result was “inactive”.

Regarding `CCCCCCCC/C=C\CCCCCCCC(=O)OCC`, the Potency entry was “inactive”.

With `NCC(=O)O`, the activity change, negative = cytotoxicity was 6.54% [at 19 µM] (inactive).

`CNCCCN1c2ccccc2CCc2ccccc21`: the Potency entry is “inactive”.

Consider `Clc1ccc(Cn2c(CN3CCCC3)nc3ccccc32)cc1`, for which the Potency result is “inactive”.

For the molecule `c1ccc(CNCCNCc2ccccc2)cc1`, the Potency result is “inactive”.

As to `Brc1c2ccccc2cc2ccccc12`, the Potency entry is “inactive”.

Turning to `CCCCc1ncc(/C=C(\Cc2cccs2)C(=O)O)n1Cc1ccc(C(=O)O)cc1`, the Potency result is “inactive”.

On to `CC[N+]1(CC)CCC(=C(c2ccccc2)c2ccccc2)C1C` (stereo not given), for which the Potency entry was “inactive”.

As for `CCCCOC(=O)CCCCCCCC(=O)OCCCC`, the Potency result was “inactive”.

Turning to `C[C@@H]1C[C@H]2[C@@H]3CCC4=CC(=O)C=C[C@]4(C)[C@@]3(F)[C@@H](O)C[C@]2(C)[C@@]1(O)C(=O)COC(=O)c1ccncc1`, the Potency result was “inactive”.

With `CNC(=O)CN(CCN(CCN(CC(=O)[O-])CC(=O)NC)CC(=O)[O-])CC(=O)[O-].O.[Gd+3]`, the Potency result is “inactive”.

As to `Clc1ccc2c(c1)CCc1cccnc1C2=C1CCNCC1`, the Potency entry is “inactive”.

For `COc1cc2nc(N(C)CCCNC(=O)C3CCCO3)nc(N)c2cc1OC` (stereo not given), the Potency was 23.7 µM (active).

Turning to `Nc1ncn([C@H]2C[C@H](O)[C@@H](CO)O2)c(=O)n1`, the Potency result is “inactive”.

Consider `O=C(Nc1ccc(S(=O)(=O)N2CCOCC2)cc1)c1cc(Cl)ccc1NS(=O)(=O)c1ccc(Cl)s1`, for which the Potency result was “inactive”.

Turning to `CCCCCCCCCCCCN1CCCCCC1=O`, the Potency result is “inactive”.

Take `Cc1ccc(C(C)OC(=O)C2(C)CCC(C(=O)O)C2(C)C)cc1` (stereo not given): the Potency result is “inactive”.

(Values after PubChem BioAssay (Tox21).)
